A selection: hits, their analogues and other compounds. The true share with any hit is near 1.7%.
12-LOX inh = Primary qHTS assay for inhibitors of human arachidonate 12S-lipoxygenase (ALOX12): Round 2; Polyunsaturated fatty acid lipoxygenase ALOX12 (Homo sapiens), P18054; purified 12hLO, xylenol orange hydroperoxide absorbance; Potency, µM (titrated, usually from 108 µM), for inactives: top-dose activity change, negative = inhibition, actives largely listed as inhibitors; 580,000 compounds, 1.1% hits; further: on the % scale 0 is the no-effect control and ±100 the full control effect
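Purified human 12hLO at 150 nM in 25 mM Hepes, 0.01% Triton X-100, pH 7.0, preincubated 15 min at room temperature with compound. Reaction started with 40 uM arachidonic acid, 30 min at room temperature. Hydroperoxide measured by Fe-xylenol orange, 573/405 nm absorbance ratio.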
Apoferritin bind = qHTS Assay for Identification of Novel General Anesthetics. Ferritin light chain (Equus caballus), P02791. apoferritin/1-aminoanthracene competitive binding, fluorescence. Potency, µM (top dose mostly 77.5 µM), without a hit: top-dose activity change, negative = displacement, actives largely listed as inhibitors. 350,000 compounds, 0.074% hits. AID 485281, 2010; further: on the % scale 0 is the no-effect control and ±100 the full control effect; nearly all actives have a fitted effect of over 20% in size
Target sequence (P02791 2-175 limits assumed): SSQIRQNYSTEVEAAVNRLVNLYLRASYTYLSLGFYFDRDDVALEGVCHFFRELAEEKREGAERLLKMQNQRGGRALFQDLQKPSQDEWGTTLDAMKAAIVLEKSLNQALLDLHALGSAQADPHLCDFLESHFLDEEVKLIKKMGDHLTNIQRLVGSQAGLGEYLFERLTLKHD
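In PBS, apoferritin at 10 uM is loaded with 1-AMA from a 50% saturated solution. After 10 min of compound exposure at ambient temperature, reduced 535 nm fluorescence indicates probe displacement.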
TrxR1 substrate = qHTS Assay for Substrates of Mammalian Selenoprotein Thioredoxin Reductase 1 (TrxR1): qHTS; Thioredoxin reductase 1, cytoplasmic (Rattus norvegicus), O89049; purified TrxR1 substrate turnover, NADPH consumption readout; Potency, µM (highest dose often 114 µM), inactives show at the top dose activity change, negative = substrate turnover; 390,000 compounds, 0.01% hits; further: on the % scale 0 is the no-effect control and ±100 the full control effect; nearly all actives have a fitted effect of over 50% in size
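Rat TrxR1, dispensed at 90 nM, was prereduced with 400 uM NADPH (final) for 5 min at ~22 deg C, then incubated with compound 15 min before 400 uM selenite. A first-read NADPH fluorescence drop versus no-compound background flagged substrates.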
mIDH1 inhibitor = qHTS for Inhibitors of mutant isocitrate dehydrogenase 1 (IDH1): qHTS. IDH1-R132H enzyme, NADPH consumption, diaphorase/resazurin fluorescence. Potency, µM (doses to about 76.6 µM), for the others: at the top dose activity change, negative = inhibition, most hits filed as inhibitors. 390,000 compounds, 0.093% hits. AID 602179, 2012; further: on the % scale 0 is the no-effect control and ±100 the full control effect; nearly all actives have a fitted effect of over 65% in size
Target sequence (O75874 whole entry R132H, stated change not applied): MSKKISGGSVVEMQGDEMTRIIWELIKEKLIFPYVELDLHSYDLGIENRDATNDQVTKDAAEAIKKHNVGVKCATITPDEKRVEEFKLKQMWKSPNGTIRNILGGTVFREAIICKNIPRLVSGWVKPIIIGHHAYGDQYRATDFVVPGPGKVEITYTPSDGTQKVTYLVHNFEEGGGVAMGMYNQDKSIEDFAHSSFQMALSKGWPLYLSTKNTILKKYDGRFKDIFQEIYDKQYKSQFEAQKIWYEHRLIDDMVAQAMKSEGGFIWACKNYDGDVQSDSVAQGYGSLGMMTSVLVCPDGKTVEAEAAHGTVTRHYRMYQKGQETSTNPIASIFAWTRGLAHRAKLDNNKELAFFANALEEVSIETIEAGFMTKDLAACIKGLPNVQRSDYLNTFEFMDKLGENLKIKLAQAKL
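IDH1-R132H (0.5 ug/mL) preincubated 30 min with compound, then NADPH (0.016 mM) and alpha-KG (2 mM) added; 80 min at RT, pH 7.5. Remaining NADPH coupled via diaphorase/resazurin to fluorescence (540/590 nm); concentration-response curves normalized to no-enzyme control.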
rTrxR1 inhibitor = qHTS Assay for Inhibitors of Mammalian Selenoprotein Thioredoxin Reductase 1 (TrxR1): qHTS. 390,000 compounds, 1% hits. recombinant rTrxR1, NADPH fluorescence consumption, selenite substrate. Potency, µM (series often up to 114 µM), inactives show top-dose activity change, negative = inhibition, actives largely listed as inhibitors. Thioredoxin reductase 1, cytoplasmic (Rattus norvegicus), O89049. AID 588453, 2011; further: on the % scale 0 is the no-effect control and ±100 the full control effect; nearly all actives have a fitted effect of over 65% in size
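Rat TrxR1 (90 nM in the dispensed reagent) was pre-reduced with 400 uM NADPH for 5 min at room temperature, then incubated with compound for 15 min. After 400 uM selenite was added, NADPH fluorescence (Ex 340/Em 450 nm) was followed for 8 min.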
Glioma ERSR ind = qHTS for Inducers of the Endoplasmic Reticulum Stress Response (ERSR) in Human Glioma: qHTS | U87-MG GRP78 promoter luciferase reporter, 16 h | Potency, µM, for inactives: at the top dose activation, usual class: activators | 420,000 compounds, 0.02% hits; further: series mostly up to about 76 µM; % of control where 0% means no effect; nearly all actives have a fitted effect of over 35% in size
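ERSR induction read as luciferase luminescence (Bright-Glo, 10 min at room temperature) in stably transfected human U87-MG glioma cells exposed to compounds for 16 h, using GRP78 as sensor.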
An asterisk follows results filed as active; ? = inconclusive; . = not tested or not shown; ! = not confirmed by another sample; [ ] = dose if it differs, or a comment. The call rests on the fitted dose curve; in most records, active means well fitted curve in the direction sought with a large enough effect; inconclusive means small, poorly fitted or top-dose-only effect, or another doubt; inactive means no such curve, though single readings can be large; an effect the other way counts as inactive or inconclusive. Potency means the concentration at half of the fitted maximal effect.

SMILES | 12-LOX inh | Apoferritin bind | TrxR1 substrate | mIDH1 inhibitor | rTrxR1 inhibitor | Glioma ERSR ind
Cc1cc(C)cc(NC(=O)CN(C)S(=O)(=O)c2ccc3[nH]c4c(c3c2)CCCC4)c1 | -7% | -3% | -2% | -8% | 7% | -2%
CN(C)c1cc(Cl)c2nonc2c1N | 40µM* | -10% | -6% | 4% | -3% | -2%
COc1ccc(CNC(=S)NC(C)CCc2ccccc2)cc1 (centres undefined) | 40µM* | -17% | -13% | 1% | ? | 1%
COC(=O)C1CN(Cc2cn(Cc3ccc(C)cc3)nn2)CCS(=O)(=O)N1Cc1ccc(C)cc1 (centres undefined) | 16µM* | . | . | . | . | .
Cn1cccc1C(=O)N1CCC2(CCN(C(=O)Nc3cccc(F)c3)CC2)CC1 | 1%[57.4 µM] | . | . | . | . | -5%
O=C1CCN(C(=O)C2CCOCC2)CCCC(c2nc(-c3cccnc3)no2)CCN1 (centres undefined) | 41% | . | . | . | . | .
COc1ccc(N=C2NC(=O)/C(=C/C=C/c3ccccc3)S2)cc1 | 248% | 5% | -5%[57.1 µM] | 20% | 6%[57.1 µM] | -2%
O=C(Nc1cccnc1)c1cc(Br)c(Br)s1 | 20µM* | . | 0%[57.1 µM] | 9% | 3%[57.1 µM] | 4%
O=C(NC(=S)Nc1ccccc1Br)C1CC1 | -22% | . | -1% | 16% | ? | 7%
Cc1cccc(N=CC=C2OC(C)(C)C(C)(C)O2)c1 | -4% | -5% | 17% | 5% | 6% | 8%
CCOc1ccccc1NC(=O)Cn1c(N(C)Cc2ccccc2)nc(C)cc1=O | 8% | . | . | . | . | .
Cc1ccc(SCc2cc(=O)c3c(=O)n(-c4ccccc4)[nH]c3[nH]2)cc1 | 35µM* | -19% | -5%[57.1 µM] | 2% | 3%[57.1 µM] | -5%
O=C1c2ccccc2C(=O)c2c(O)ccc(O)c21 | -7% | . | . | . | . | .
Cn1nnc2sc3c(c2c1=O)CCCC3 | -13% | 32µM* | 9%[57.1 µM] | 1% | 17%[57.1 µM] | -3%
Cc1ccc(OCCCCc2c(C)n[nH]c2C)c(C(C)(C)C)c1 | 35µM* | . | . | . | . | .
Cc1cccc(-c2nc(CS(=O)CC(=O)N3CCc4ccccc4C3)c(C)o2)c1 (centres undefined) | . | -17% | 10%[57.1 µM] | 2% | 13µM* | -1%
Cc1ccc(C(=O)N2CCC3(CC2)COc2ccccc2CN3)cc1 | -4% | . | . | . | . | .
O=C(CN1CCN(C(=O)c2cc(-c3ccc(Cl)cc3)nc3ccccc23)CC1)N1CCOCC1 | -8% | . | . | . | . | .
N#C/C(=C/c1ccco1)C(N)=S | 0% | -6% | -5% | 12% | -4% | -1%
Cc1ccc(S(=O)(=O)Nc2ccc3ccccc3c2[N+](=O)[O-])cc1 | ? | . | 6%[57.1 µM] | 8% | 19%[57.1 µM] | 1%
COc1cc(-c2nn3c(C4CCCCC4)nnc3s2)cc(OC)c1OC | 25µM* | -13% | 11% | 1% | 20% | -3%
Cc1cccc(-c2nc(-c3ccc(Br)cc3)no2)c1 | -28% | . | . | . | . | .
Cc1ccc(S(=O)(=O)N2[C@@H](c3ccc(C(C)(C)C)cc3)C(C(=O)O)=CC[C@H]2c2ccc(Cl)c(Cl)c2)cc1 | 35µM* | . | -2% | -7% | 20% | -1%
Cc1ccc(Sc2c(C)nn(-c3ccccc3)c2OC(=O)CC(C)C)cc1 | ? | -8% | 0% | . | 40% | .
COCCNc1nc(NCc2ccccc2OC)c2cnn(C)c2n1 | 13µM* | -11% | 1%[57.1 µM] | . | 6%[57.1 µM] | .
SMILES | 12-LOX inh | Apoferritin bind | TrxR1 substrate | mIDH1 inhibitor | rTrxR1 inhibitor | Glioma ERSR ind
CC(=O)NCCNc1ncncc1-c1ccc(N(C)C)cc1 | 45µM* | . | . | . | . | -5%
COc1ccc(Br)c(C(=O)OCc2cc(C(C)=O)ccc2OC)c1 | -4% | . | . | . | . | .
C=CCn1c(SCC(=O)NCCOC)nc2scc(-c3ccco3)c2c1=O | ? | -16% | -2% | 7% | 45µM* | -1%
Cc1ccc(-c2ccc(/C=C3\SC(N4CCOCC4)=NC3=O)o2)cc1 | 35µM* | -20% | 4%[57.1 µM] | ? | -36% | 2%
O=C(O)c1ccccc1CC(CCc1ccccc1)C(=O)O (centres undefined) | 28µM* | . | 12%[57.1 µM] | 13% | 26%[57.1 µM] | -3%
CC1=CC(=O)CCC1 | 17%[176 µM] | . | . | . | . | .
CC(C(=O)Nc1ccc2[nH]c(=O)[nH]c2c1)N(C)Cc1ccc(Cl)cc1Cl (centres undefined) | 7% | . | . | . | . | .
COc1cc(-c2csc(-c3c(C)c(C)nn(C)c3=O)n2)ccc1OC(F)F | -26% | . | . | . | . | .
C/C(=N\NC(=O)Cc1cccn1C)c1ccco1 | 0% | 1% | -3% | 0% | ? | 1%
CN(C)/C=C/C(=O)c1ccc2noc(-c3cccc(F)c3)c2c1 | ? | 3% | -5% | 10% | -4% | 2%
O=C(c1ccc(S(=O)(=O)Cc2cc(F)ccc2F)c([N+](=O)[O-])c1)N1CCCCC1 | -20% | -6% | 0% | 1% | 4.5µM* | 10%
CCCCNC(=O)c1cc(-c2ccc(OCC)cc2)nc2ccccc12 | -40% | . | . | . | . | .
COc1ccc(C)cc1Nc1n[n+](-c2ccccc2)c(-c2ccc(N(C)C)cc2)s1 | ? | -21% | 0% | ? | 8.9µM* | -4%
Cc1cn([C@@H](CCCCN)C(=O)NCCCCCCCCCCC(=O)N2CCNCC2)nn1 | 32µM* | . | 4% | -6% | 10% | -1%
CSc1nnc2n(-c3ccccc3)c(=O)c3c4c(sc3n12)COC(C(C)C)C4 (centres undefined) | 6% | . | . | . | . | .
CC/C(=N\NC(=O)CSCc1ccc(Cl)cc1)c1ccc2c(c1)OCCO2 | -19% | 18µM* | -7% | -6% | -7%[57.1 µM] | -6%
CCCCn1c(-c2csc(CC)c2)n[nH]c1=S | 50µM* | -2% | -12% | -7% | -22% | -4%
Cc1oc(-c2ccccc2)nc1C(=O)NCC(C)N1CCOCC1 (centres undefined) | -28% | . | . | . | . | .
